hgDAF-12 ag: H. glycines DAF-12 receptor agonists, primary screen, cell-based, luminescence, HEK293, GAL4 fusion, UAS-luciferase; Nuclear hormone receptor DAF-12 (Heterodera glycines), GAL4 fusion; HEK293 GAL4-hgDAF12 UAS-luciferase reporter, agonist luminescence; normalized to butyrate control; activation, % at 6.8 µM; actives 1.8% (n = 370,000);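 active means activation above a cutoff set at the mean of all screened compounds plus 3 SD, cut at about 10% in these data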
SMARCA2 act: SMARCA2 (BRM) function activators, primary screen, cell-based, luminescence, high throughput | MG213 cells, MMTV-luciferase reporter, dexamethasone, overnight | activation, % at 9.1 µM | actives 1% (n = 370,000); in the data active means activation above about 7.8%
DAX1 inh: DAX1 (NR0B1) inhibitors on StAR promoter, primary screen, cell-based, luminescence, SF-1 (NR5A1), full-length DAX-1 | HEK293T StAR-luciferase reporter, SF-1/DAX-1 repression relief | inhibition, % at 6.8 µM | actives 1.1% (n = 370,000) | AID 652010, 2013;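 active means inhibition above the mean over all tested compounds plus 3 SD, cut at about 3.6% in these data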;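 further: higher inhibition means more luminescence from relief of DAX-1 repression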
ssDAF12 agonist: S. stercoralis DAF-12 nuclear receptor activators, primary screen, cell-based, luminescence, HEK293, GRIP1 co-expression, lit1-tk-luc | Nuclear hormone receptor DAF-12 (Strongyloides stercoralis) | HEK293 ssDAF-12/GRIP1 lit1-tk-luc reporter; % of 3 µM dafachronic acid response | activation, % at 6.8 µM | actives 1% (n = 370,000) | AID 652126, 2013;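 active means activation above the mean over all tested compounds plus 3 SD, cut at about 0.9% in these data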
hcDAF-12 act: H. contortus DAF-12 nuclear receptor activators, primary screen, cell-based, luminescence, HEK293, lit1-tk-luc reporter; HEK293 hcDAF-12 lit1-tk-luc reporter; 0% DMSO, 100% Δ7-dafachronic acid; activation, % at 6.8 µM; actives 1.4% (n = 370,000); AID 652067, 2013;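 active means activation above the mean of all tested compounds plus 3 SD, cut at about 5.5% in these data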
LXRb hcDAF ctr: LXR agonists, Gal4 luciferase reporter, confirmation, counter-screen for hcDAF-12 agonist project, cell-based, luminescence, HEK293, H. contortus campaign; shares compounds with hcDAF-12 act; HEK293 Gal4-LXR tk-luc reporter, 24 h; normalized: DMSO 0%, positive control 100%; activation, % at 6.8 µM; 3,400 tested, under 10 active;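 active means mean percent activation of the reporter above a cutoff set as the average over tested compounds plus their standard deviation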
Target sequence (P55055 whole entry, looked up, the tested form may be a part): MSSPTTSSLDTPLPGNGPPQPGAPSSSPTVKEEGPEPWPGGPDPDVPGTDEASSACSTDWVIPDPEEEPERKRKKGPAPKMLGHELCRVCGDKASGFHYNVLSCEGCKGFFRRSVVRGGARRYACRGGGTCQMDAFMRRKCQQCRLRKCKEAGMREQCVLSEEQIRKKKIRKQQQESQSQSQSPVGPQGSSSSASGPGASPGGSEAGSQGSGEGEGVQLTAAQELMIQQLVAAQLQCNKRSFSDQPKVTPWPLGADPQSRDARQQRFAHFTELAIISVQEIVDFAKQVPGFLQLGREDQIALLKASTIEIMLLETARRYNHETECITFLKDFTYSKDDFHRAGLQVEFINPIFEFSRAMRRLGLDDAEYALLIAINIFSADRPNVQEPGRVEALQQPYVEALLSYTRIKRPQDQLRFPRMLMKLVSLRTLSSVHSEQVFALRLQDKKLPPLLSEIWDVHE
hcDAF12 conf: H. contortus DAF-12 receptor agonists, confirmation, cell-based, luminescence, HEK293, lit1-tk-luc, triplicate; shares compounds with hcDAF-12 act; HEK293 hcDAF-12 lit1-tk-luc reporter; % of Δ7-dafachronic acid response; activation, % at 6.8 µM; actives 61% (n = 3,400);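 active means mean activation across triplicate tests above the threshold derived from the earlier primary screen, cut at about 5.5% in these data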
Numbers stand for hits; . = inactive; / = no result given. An excerpt weighted towards active compounds, which were near 4.2% of everything screened.

SMILES	hgDAF-12 ag	SMARCA2 act	DAX1 inh	ssDAF12 agonist	hcDAF-12 act	LXRb hcDAF ctr	hcDAF12 conf
COc1cccc(CNC(=O)COC(=O)c2ccc(-c3ccc(O)cc3)cc2)c1	.	.	.	.	.	/	/
O=S1(=O)CC(N2CCCCC2)CN1Cc1cn(Cc2ccc(F)cc2)nn1 (stereo unspecified)	.	.	.	.	.	/	/
O=C(Cc1ccc(Cl)cc1)Nc1ccccn1	.	.	.	.	.	/	/
Cc1cc(C(=O)Nc2ccc(S(=O)(=O)N3CCCC3)cc2)no1	.	.	.	.	.	/	/
Cc1cc(SCC(=O)c2cccs2)nc2c(C)cccc12	.	.	.	.	6.8	.	.
COC(=O)c1ccccc1NC(=S)NC(=O)c1ccc(C)cc1	.	.	.	.	7.4	.	.
Cc1ccc(-c2cc[n+](Cc3ccccc3)cc2)cc1	.	.	.	.	.	/	/
CN(C)c1cccc(NC(=O)c2ccco2)c1	.	.	.	.	6.7	.	.
O=C(NCCc1c[nH]c2ccccc12)c1cncc(Br)c1	.	.	.	.	.	/	/
Cc1ccc(C)c(NC(=O)c2cc3ccccc3o2)c1	10.7	.	.	.	7.8	.	9.4
CC(=O)N1CCN(c2ccc(N3CCN(C(C)=O)[C@@H](C)C3)c(C)c2)[C@H](C)C1	.	.	.	.	.	/	/
O=C(Nc1ccc(F)cc1F)c1ccc(-n2cccn2)nc1	.	.	.	.	.	/	/
CCC[C@H]1[C@@H](NCc2ccccc2)CC[C@@]23CCCN2C(=O)CCC[C@@H]13	.	/	/	.	.	/	/
Cc1ccc(-c2nc3n(n2)Cc2ccccc2-3)cc1	.	.	.	2.4	15.8	.	19.9
c1ccc2c(Cn3ccnc3)c[nH]c2c1	.	.	.	.	8.0	.	.
CC(C)c1ccc2c(c1)C1Cc3ccccc3C1N2 (stereo unspecified)	.	.	.	.	7.8	.	.
C=CCN(C(=O)[C@@H](C)[C@@H](O)c1ccc(Cl)cc1)c1ccccc1	.	.	.	.	.	/	/
Cc1ccc(Oc2ccc(NC(=O)c3ccco3)cc2)cc1	.	.	.	.	.	/	/
Cc1c(/N=C(\[O-])Nc2ccc(Br)cc2)sn[n+]1C	11	.	.	.	7.0	.	7.5
CC1(C)O[C@@H]2[C@H](O1)[C@@H](O)C[C@H]2n1cnc2c(Cl)ncnc21	.	.	.	.	.	/	/
Cc1cc(NC(=O)NC(=O)c2cccc(OC(F)(F)C(F)F)c2)n[nH]1	.	.	.	.	.	/	/
O=C(NC1CCCCN(Cc2cccc(Cl)c2)C1=O)C1CCCCC1 (stereo unspecified)	.	.	.	.	.	/	/
Cc1oc(-c2ccc(-c3ccccc3)cc2)nc1CN(CCO)C(C)C	14	.	.	1.6	7.2	.	17
CC1CC(C)CN(CCCNS(=O)(=O)c2cc3c(cc2Br)CCN3C(=O)C2CC2)C1 (stereo unspecified)	.	.	.	.	.	/	/
Cc1c(-c2ccccn2)c(=O)[nH]n1-c1ccc(F)cc1	26	.	4.2	1.8	15	.	15
SMILES	hgDAF-12 ag	SMARCA2 act	DAX1 inh	ssDAF12 agonist	hcDAF-12 act	LXRb hcDAF ctr	hcDAF12 conf
Cc1nn(-c2ccccc2Cl)c(Cl)c1/C=N/Nc1nc2ccccc2s1	.	.	.	.	.	/	/
CCCCNC(=O)C[C@@H]1C[C@@]2(C(=O)OCC)CCCC=C2N(Cc2ccccc2)C1=O	.	.	.	.	.	/	/
CCc1ccc(/C=C/C(=O)c2ccc(N3CCOCC3)cc2)cc1	.	.	.	.	6.8	.	.
COc1ccc(-c2cnc(C(O)c3ccccc3)[nH]2)cc1 (stereo unspecified)	.	.	4.3	.	6.7	.	7.1
COc1cccc(/C=N/Nc2nnc3c(n2)[nH]c2ccccc23)c1OC	.	.	.	.	7.1	.	.
COc1ccc(N=Cc2c(O)[nH]c3ccccc23)cc1	12.9	.	4.2	1.1	6.9	.	10.7
CC1=NN(C(N)=S)C(=O)C1N=Nc1ccc(C)cc1C (stereo unspecified)	11	.	.	1.2	12	.	13
Cc1cc(N)n(-c2nc3ccccc3s2)n1	11.4	.	3.6	1.9	7.8	.	9.6
C#CCNC(=O)C[C@H]1C[C@@]2(C(=O)OC)C(=C[C@H](C(C)(C)C)O[C@@H]2C)N(CCc2ccc(OC)c(OC)c2)C1=O	.	.	.	.	.	/	/
Cc1ccc(C(=O)/C=C/c2c[nH]c3ccccc23)cc1	.	.	.	.	8.6	.	.
COc1cccc(/C=N/Nc2ccc(Cl)nn2)c1OC	.	.	.	.	.	/	/
CN1/C(=C/C(=O)c2cccs2)Sc2ccccc21	18	.	4.4	4.5	22	.	24
COC(=O)/C(C#N)=C/c1c[nH]c2ccccc12	.	.	.	.	8.1	.	9.9
O=C1N=c2ccccc2=C1c1sc(=S)n(-c2ccc(O)cc2)c1O	.	.	.	.	.	/	/
COc1ccc(CNC(=O)Cc2c(C(=O)O)[nH]c3ccccc23)c(OC)c1	.	.	.	1.9	6.9	.	.
COCCNc1cc(C)nc2cc(-c3ccc(C)cc3)nn12	.	.	.	.	.	/	/
COc1cc2c(cc1NC(=O)C(C)Sc1cccc[n+]1[O-])oc1ccccc12 (stereo unspecified)	.	.	.	.	9.6	.	.
COC(=O)[C@]12C[C@H](CC(=O)N3CCN(C(=O)c4ccco4)CC3)C(=O)N(Cc3ccco3)C1=C[C@H](COCc1ccccc1)O[C@@H]2C	.	.	.	.	.	/	/
Cc1nn(-c2nc3ccccc3s2)c(N)c1Sc1ccc(F)cc1	.	.	.	.	6.6	.	13.8
N#C/C(=C\c1ccc(-c2nc3ccccc3s2)o1)C(N)=O	.	.	.	.	6.8	.	.
Cc1ccc2nc3c(cc(C(=O)NCc4ccccc4)c(=N)n3CCCn3ccnc3)c(=O)n2c1	.	.	.	.	.	/	/
CC(C)C(C(=O)NC(C)(C)C)N1C(=O)c2ccccc2C1=O (stereo unspecified)	.	.	.	.	.	/	/

Screens: PubChem BioAssay, The Scripps Research Institute Molecular Screening Center
